# Screening results from PubChem BioAssay.
# Pf growth 48h = Primary qHTS for delayed death inhibitors of the malarial parasite plastid, 48 hour incubation | Potency, µM (highest dose often 28.7 µM), for inactives: top-dose activity change, negative = inhibition, most hits filed as inhibitors | P. falciparum luciferase growth in erythrocytes, 48 h | 310,000 compounds, 5.9% hits | AID 504832, 2011; also: potency is read from the fitted curve at half-maximal effect; % is scaled to controls: 0 for no effect and ±100 for the full control effect
#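 Cell-based growth assay: transgenic P. falciparum expressing firefly luciferase, cultured in red cells within RPMI 1640 containing 0.5% w/v Albumax, 24 mM bicarbonate and gentamycin. A drop in luciferase activity indicates inhibition.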
# Cycloheximide cs = Cycloheximide Counterscreen for Small Molecule Inhibitors of Shiga Toxin. cell reporter, cycloheximide protein synthesis inhibition counterscreen. max response, %. 300,000 compounds, 12% hits. AID 2314, 2010; in the data active = max response mostly above about 13%, no sharp cut-off; inactive = mostly below about 14%; also: read at 38.3 µM for the half of the compounds with a filed dose; 0% is about no effect
# Shiga toxin inh = A qHTS for Small Molecule Inhibitors of Shiga Toxin; 290,000 compounds, 9.2% hits; Vero cells, Shiga toxin protein synthesis inhibition reporter; AID 2315, 2010; inhibition, % at 38.7 µM; in the data active = inhibition mostly above about 28%, no sharp cut-off; inactive = mostly below about 43%; also: 0% is about no effect
# Pf growth 96h = Primary qHTS for delayed death inhibitors of the malarial parasite plastid, 96 hour incubation | Potency, µM (titrated, usually from 28.7 µM), inactives show at the top dose activity change, negative = inhibition, usual class: inhibitors | 320,000 compounds, 6.9% hits | P. falciparum luciferase reporter growth, 96 h; also: potency is read from the fitted curve at half-maximal effect; % is scaled to controls: 0 for no effect and ±100 for the full control effect
#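 96 h incubation, 37 C, 5% CO2, of luciferase-reporter P. falciparum-infected RBCs (2% hematocrit, 0.05% parasitemia final) with test compounds; endpoint luminescence.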
# MARV entry inh = qHTS for inhibitors of binding or entry into cells for Marburg Virus | AID 540276, 2011 | Marburg virus pseudotyped entry inhibition, cell reporter | Potency, µM (series often up to 37.8 µM), for the others: at the top dose activity change, negative = inhibition, usual class: inhibitors | 300,000 compounds, 1.8% hits; calls by dose curve; tested in HEK293 cells; also: potency is read from the fitted curve at half-maximal effect; % is scaled to controls: 0 for no effect and ±100 for the full control effect
# Lassa entry inh = qHTS for Inhibitors of binding or entry into cells for Lassa Virus; Lassa virus pseudotype entry inhibition, cell reporter; Potency, µM (highest dose often 37.9 µM), for the others: at the highest dose activity change, negative = inhibition, usual class: inhibitors; 300,000 compounds, 1.2% hits; AID 540256, 2011; calls by dose curve; tested in HEK293 cells; also: potency is read from the fitted curve at half-maximal effect; % is scaled to controls: 0 for no effect and ±100 for the full control effect; nearly all actives have a fitted effect of over 50% in size
# * = called active by the depositor; i = inactive; ? = inconclusive; / = not tested or not shown; ! = a repeat was not active; [ ] = another dose, or the depositor's remark. Rows were chosen to be rich in hits. Some 19% of all compounds tested hit in one or more screens of this group. Unless noted, calls follow the shape of the dose curve; as a rule, active = well fitted inhibition curve with a large enough effect; inconclusive = small, poorly fitted or top-dose-only effect, or another doubt; inactive = no such curve, though single readings can be large or run the other way.
SMILES,Pf growth 48h,Cycloheximide cs,Shiga toxin inh,Pf growth 96h,MARV entry inh,Lassa entry inh
O=C1/C(=C/c2cc3c(cc2Cl)OCO3)N2CCC1CC2,16%,-2,10,0%,-1%,-9%
CC(=O)c1ccc(NS(=O)(=O)c2cc3[nH]c(=O)c(=O)[nH]c3cc2C)cc1,/,/,/,/,/,10%[46.1 µM]
Cn1cnnc1SCC(=O)Nc1ccc(OC(F)F)cc1,13µM*,2,11,-4%,/,/
COc1cccc(-c2noc(-c3cc4ccccc4oc3=O)n2)c1OC,/,/,/,/,/,13%[46.1 µM]
CCCCN(C)CCNC(=O)c1nn(-c2ccc(OC)cc2)c(=O)c2c1c1ccccc1n2C,?,-5,-8,2.6µM*,6%[46.1 µM],-7%[46.1 µM]
CN(c1ccc(OCC(=O)NCCc2ccccc2)cc1)S(=O)(=O)c1ccc(Cl)cc1,8.3µM*,/,/,?,-20%,?
COc1ccccc1-c1nc2c3c(-c4ccccc4)c(-c4ccccc4)oc3ncn2n1,/,/,/,/,/,11%[46.1 µM]
O=S(=O)(c1ccc(F)cc1)N1CCC2(CC1)OCCN2S(=O)(=O)c1cccs1,-27%,/,/,?,-16%[46.1 µM],?
CCOc1ccc(C(CC(=O)O)NC(=O)Cc2ccc(Cl)cc2)cc1 (centres undefined),5%,-2,-10,3.3µM*,14%,4%
COc1cc(Cc2cnc(N)nc2N)cc(OC)c1OC,1.5µM*,-2,-2,2.1µM*!,?,?
CN(Cc1cnn(C)c1)Cc1nc(C(c2ccccc2)c2ccccc2)no1,?,-2,-3,44%,/,/
COc1ccc(S(=O)(=O)N2Cc3ccccc3CC2C(=O)Nc2ccc(C)cc2C)cc1OC (centres undefined),/,/,/,/,-16%[46.1 µM],-16%[46.1 µM]
COc1ccccc1OCC#CCN1CCCC1,7%,-2,-11,?,/,/
Cc1cc(NC(=O)CSc2nc3ccsc3c(=O)n2NC(=O)c2ccccc2)no1,286%,36*,37*,1%,?,-4%
CN(C(=O)Nc1cnc2ccccc2c1)c1ccccc1,33%,34*,28*,34%,6%[46.1 µM],0%
Cc1ccnc(NC(=O)c2ccccc2[N+](=O)[O-])c1,46%,19*,19,42%,3%,5%
C=CCNC(=S)Nc1cc(Cl)ccc1OC,8%,-1,-5,64%,23%,-11%
COC(=O)/C(=N/Nc1ccccc1C)N1CCCc2ccccc21,0%,3,-9,?,?,14%
CC1Sc2ccc(S(=O)(=O)N3CCN(c4cccc(Cl)c4)CC3)cc2NC1=O (centres undefined),0%,6,2,12µM*,/,/
Cc1ccc(C(=O)NC(=S)NCc2cccnc2)cc1C,?,13,14,9.3µM*,/,/
CS(=O)(=O)Nc1cccc(C2=NN(C(=O)c3ccccc3Cl)C(c3ccccc3O)C2)c1 (centres undefined),-21%,-6,-6,?,6%,-34%
O=[N+]([O-])c1ccc(Cl)c([N+](=O)[O-])c1,10µM*,/,/,?,/,/
CSc1ccc(C(=O)C2CCCN(Cc3cc4ccccc4[nH]3)C2)cc1 (centres undefined),?,-4,-2,-18%,3.5µM*,?
O=C(COc1ccc(Br)cc1CO)Nc1ccccc1F,83%,29*,77*,3%,?,9%
Cc1cc(C)c2nc(Nc3nc(CSc4nc5ccccc5[nH]4)cc(=O)[nH]3)nc(C)c2c1,/,/,/,/,6%[46.1 µM],3%[46.1 µM]
SMILES,Pf growth 48h,Cycloheximide cs,Shiga toxin inh,Pf growth 96h,MARV entry inh,Lassa entry inh
CC(=O)c1ccc(N2CCN(S(=O)(=O)c3cc(-c4cc(C)no4)ccc3C(C)C)CC2)cc1,10µM*,-2,11,?,/,/
C=CCOc1ccc(CNCC2CCCO2)cc1 (centres undefined),11%,-1,-7,-6%,3%[46.1 µM],19%[46.1 µM]
Cc1ccc2nc(-c3cccnc3)cc(C(=O)N3CCN(c4ccc([N+](=O)[O-])cc4)CC3)c2c1,10µM*,-3,-21,-32%,-12%[46.1 µM],/
COc1ccc(N2Cc3ccccc3C2=NC(=O)c2ccc(C)cc2)cc1OC,?,15,10,?,?,-14%[46.1 µM]
Cn1ncc(S(=O)(=O)Cc2ccccc2)c(Br)c1=O,/,/,/,/,-18%,9.2µM*
CC(=O)Nc1ccc(OCC(O)Cn2cnc3ccccc32)cc1 (centres undefined),24%,-1,-9,7.4µM*,-7%[46.1 µM],3%
CCCNC(=O)c1ccc(N2CCC3(CC2)CC(c2cccc(Br)c2)=NO3)c([N+](=O)[O-])c1,?,2,-4,6.6µM*,/,/
Cc1cc(N)ccc1-n1nc2ccccc2n1,/,/,/,/,?,-9%[46.1 µM]
Cc1cc(NC(=O)CSc2nc3c([nH]c4ccccc43)c(=O)n2-c2ccccc2)no1,/,/,/,/,/,-6%[46.1 µM]
Cc1c(-c2ccccc2)nc2c(Cl)cccc2c1C(=O)OCC(=O)c1ccc(F)cc1,/,/,/,/,10%[46.1 µM],-2%[46.1 µM]
Cc1ccc2c(c1)Cc1nc3ccccc3nc1-2,i,3,52,?,6.3µM*,?
Nc1nonc1OCCCCOc1nonc1N,1%,-1,2,?,27%[46.1 µM],12%
Cc1ccc(C(=O)CSc2nc3cc(S(=O)(=O)N4CCOCC4)ccc3o2)cc1,-16%,-3,18,-6%,-17%,-19%
O=C1Nc2ccc(Cl)cc2C12Nc1ccccc1-c1nnc(SCc3ccccc3F)nc1O2 (centres undefined),12%,28*,-48,-14%,?,?
OCc1nc2nc(Cl)c(Cl)nc2[nH]1,104%,2,4,41%,/,/
CCOc1cccc(C(=O)N2CCCN(C)CC2)c1,-23%,-3,-9,?,/,/
O=C1/C(=C/c2ccncc2)Cc2ccccc21,32%,/,/,0%,/,/
CCOC(=O)C(CCc1ccccc1)NC(C)C(=O)N1Cc2cc(OC)c(OC)cc2CC1C(=O)O (centres undefined),?,-2,-5,12µM*,/,/
CN(C)C(=O)Oc1ccc(Br)cc1C(=O)Nc1ccc(F)c(Cl)c1,1.2µM*,10,10,?,-27%[46.1 µM],-28%[46.1 µM]
O=C1C(F)=CC(COC(c2ccccc2)(c2ccccc2)c2ccccc2)OC1n1cc(F)c(=O)[nH]c1=O (centres undefined),/,/,/,/,?,5.6µM*
O=C(c1ccc2c(c1)OCO2)C1CCCN(C(=O)Nc2ccc(F)cc2F)C1 (centres undefined),20%,18*,18,?,/,/
CCOc1ccc(-n2cc(-c3ccc(OC)c(OC)c3)[nH]c2=S)cc1,?,10,25,-12%,16%[46.1 µM],-12%[46.1 µM]
CCn1c(=O)c(=O)[nH]c2cc(C(=O)NC3CC3)ccc21,29%,-7,-3,70%,1%,11%
COc1ccc(CN2C(=O)CC(Cc3cc(C)cc(C)c3)C2=O)cc1OC (centres undefined),?,-1,-4,?,?,-8%
Cc1ccc(-c2nnc(N3CCCCC3)c3ccccc23)cc1S(=O)(=O)NCC1CCCO1 (centres undefined),4.7µM*,1,-27,/,-21%,?
Cc1cc(NC(=O)CSCC(=O)Nc2nc3ccc(F)cc3s2)no1,37%,/,/,-29%,/,/
